tim23-1 inh: tim23-1 yeast growth inhibition; S. cerevisiae tim23-1 growth, BacTiter-Glo luminescence, 24 h; inhibition, % at 20 µM; hit rate 1.3% among 330,000;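 active means growth inhibition of the mutant yeast at or above 50%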;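 further: temperature-sensitive mutant grown at 25 °C; plate controls were DMSO-treated mutant yeast for no effect and medium wells lacking yeast for full effect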
TIM10 inh: TIM10 yeast growth inhibition. hit rate 1.4% among 330,000. S. cerevisiae TIM10 strain growth, BacTiter-Glo luminescence, 24 h. inhibition, % at 10 µM;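 active means inhibition of 40% or more at the single tested concentration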;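 further: wild-type TIM10 isogenic control strain grown at permissive 25 °C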
PfHsp90 set2: reduces growth (ATP signal) of yeast expressing P. falciparum Hsp90; S. cerevisiae expressing PfHsp90, BacTiter-Glo ATP, 48 h; yeast lacking PDR1 and PDR3 efflux regulators; inhibition, % at 9.4 µM; hit rate 0.32% among 310,000;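 active means every replicate shows inhibition above about 80%, whatever the replicate mean, limit read from the data; inconclusive means mean inhibition reaches the set limit but some replicate falls short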;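 further: 0% = DMSO neutral controls and 100% = 20 µM radicicol positive controls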
Calb FLC: affects C. albicans growth with fluconazole | C. albicans CaCi-2 (fluconazole-resistant clinical isolate) + fluconazole, Alamar Blue growth, 48 h | growth inhibition, % (no concentration beside the values) | hit rate 0.57% among 300,000;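 active means growth inhibition above about 58% in most replicates, limit read from the data, passing the limit was not always enough; inconclusive means exactly half the replicates above a set limit; inactive means most replicates below a set limit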;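 further: all wells also contain fluconazole at 8 µg/ml as a sub-toxic cotreatment; 0% = median of DMSO wells and 100% = median of geldanamycin control wells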
SKKanGAS inh: inhibitors of SKKanGAS S. pyogenes growth in kanamycin (SK-promoter or general growth effect); BacTiter-Glo, 6 h; inhibition, % at 7.5 µM; hit rate 1.3% among 300,000; AID 1662;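 active means mean replicate score, as percent of positive control median, at least 50; inconclusive means mean below 50 but one replicate at or above 50; inactive means mean and every replicate below 50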;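 further: strain carries kanamycin resistance gene driven by streptokinase promoter and grows in 40 µg/ml kanamycin; loss of luminescence reflects streptokinase promoter inhibition or plain growth inhibition; 0% = median of DMSO wells and 100% = positive control at its reference dose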
tim10-1 inh: growth inhibitors of tim10-1 mutant yeast. S. cerevisiae tim10-1 ts strain growth, BacTiter-Glo, 24 h. inhibition, % at 20 µM. hit rate 2.2% among 330,000. AID 463190;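 active means inhibition of at least 40%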;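 further: mutant grown at 25 °C; 0% = DMSO wells with yeast and 100% = wells holding no yeast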
tim10-1 conf: tim10-1 yeast growth inhibition, confirmed. shares compounds with tim10-1 inh. S. cerevisiae tim10-1 ts strain growth, BacTiter-Glo, 24 h. inhibition, % at 20 µM. hit rate 56% among 7,400. AID 463213;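 active means inhibition of yeast growth at or above a set limit in either of two repeat tests at 20 µM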;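 further: tim10-1 mutant grown at permissive 25 °C to find synthetic lethal compounds; 0% = DMSO yeast wells and 100% = medium wells without yeast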
Starred values were filed as active, the others as inactive; ? = inconclusive; . = not tested or not shown. Rows were chosen to be rich in hits. Some 4.7% of all compounds tested hit in one or more screens of this group.

SMILES | tim23-1 inh | TIM10 inh | PfHsp90 set2 | Calb FLC | SKKanGAS inh | tim10-1 inh | tim10-1 conf
CC(C)(C)[C@H]1CCC(=O)N([C@H](CN=[N+]=[N-])Cc2ccccc2)CC1 | 36 | 19 | -12 | -2 | 5 | 41* | 24
O=C(NC(=S)NNC(=O)c1ccc(Cl)cc1Cl)c1cccnc1 | 25 | 4 | 4 | 0 | ? | 16 | .
COc1ccc2nc(C)cc(N3CCN(S(=O)(=O)c4ccccc4F)CC3)c2c1 | 47 | 30 | . | . | . | 40* | 21
COc1ccc(C(=O)Nc2ccc(Cl)c(S(=O)(=O)Nc3ccccc3OC)c2)cc1 | 44 | 16 | -22 | 18 | 15 | 41* | 28
CCCC(c1nnnn1Cc1cccs1)N1CCN(c2ccc(OC)cc2)CC1 (stereo unspecified) | 24 | 31 | -16 | 10 | -1 | 43* | 16
Cc1c(C(=O)N(Cc2ccccc2)C(C)C)cnn1-c1ccccc1 | 23 | 9 | 3 | 12 | -1 | -4 | .
COc1ccc(OC)c(S(=O)(=O)N2C(C)CCCC2C)c1 (stereo unspecified) | 30 | 13 | 3 | 0 | -4 | 42* | 22
O=C(NNc1nc2ccccc2s1)c1ccccc1F | 26 | 38 | -6 | -29 | -8 | 47* | 28
CCOc1ccc(-n2cc(C(=O)Nc3cccc(OC)c3)c3cc(OC)c(OC)cc3c2=O)cc1 | 23 | 12 | -18 | -9 | 6 | 42* | 36*
O=C(Nc1nncs1)c1cc2c(s1)CCC2 | 19 | 5 | 29 | 15 | -2 | -3 | .
O=C(CSc1nnc(Cc2ccccc2)o1)Nc1ccc(N2CCOCC2)cc1 | 6 | -3 | -2 | . | . | -6 | .
O=C1c2ccccc2NC(c2ccc(O)c(O)c2)N1c1ccccc1Cl (stereo unspecified) | 15 | -6 | -25 | 9 | 3 | 4 | .
CCN(CC)C(=S)SCC(=O)Nc1nc(-c2ccccc2)c(-c2ccccc2)o1 | 18 | 19 | -13 | 18 | 83* | 41* | 12
COc1cccc(-c2nn3c(-c4ccccn4)nnc3s2)c1 | 37 | 28 | . | 30 | 1 | 58* | 54*
CCOC(=O)CSc1cc(-c2ccccc2)nc2ncnn12 | 36 | 34 | 9 | 18 | -14 | 44* | 35*
Cc1cc(C(=O)NNC(=O)/C=C/c2ccc(F)cc2)c(C)o1 | 4 | -6 | 4 | 7 | 3 | -4 | .
COc1cc(CN2C(=O)C(NC(=O)c3ccco3)(C(F)(F)F)C3=C2CC(C)(C)CC3=O)cc(OC)c1 (stereo unspecified) | 43 | 10 | -34 | 2 | -1 | 47* | 27
Cc1cc(=O)c(C(=O)c2ccccc2)c(C)o1 | -17 | -1 | -18 | -2 | -4 | -5 | .
C=C(C(=O)Oc1c(C(C)(C)C)cccc1C(C)(C)C)c1ccccc1 | 3 | 5 | 6 | . | . | 6 | .
CC(=O)O[C@]1(C(C)=O)CC[C@H]2[C@@H]3C=CC4=CC(=O)C=C[C@]4(C)[C@H]3CC[C@@]21C | 34 | 10 | -11 | -3 | 2 | 40* | 5
CC1Cc2ccccc2N1C(=O)COC(=O)c1c2c(nc3ccccc13)CCCCC2 (stereo unspecified) | 35 | 35 | 11 | ? | 5 | 41* | 36*
COCCCNc1c2c3c(cccc3[nH]c1=O)C(=O)c1ccccc1-2 | 16 | 31 | 21 | . | . | 41* | 23
O=C(COC(=O)COc1ccccc1)Nc1ncc([N+](=O)[O-])s1 | -2 | 10 | 0 | . | . | -5 | .
COc1ccccc1C(=O)NCC(=O)NCc1cc(=O)n(C)c(=O)n1C | 15 | -4 | 14 | -13 | 4 | 12 | .
CCn1c(-c2csc3c2CCCC3)n[nH]c1=S | 35 | 34 | 4 | -4 | 4 | 29 | .
Cc1cc(=O)[nH]c2ccc(S(=O)(=O)NCc3ccccc3)cc12 | -2 | -4 | -2 | -7 | -9 | 16 | .
COc1ccc(/C=C(\C#N)C(=O)Nc2cccc3ncccc23)cc1OC | 48 | 36 | -23 | 10 | -5 | 35 | .
COc1ccc2c(c1)C(=O)N1[C@H]3c4cc(C)ccc4OC[C@@H]3[C@H](c3ccccc3)[C@]1(C)C(=O)N2 | -10 | -9 | -24 | . | . | 29 | .

Screening data: PubChem, several laboratories
